From PubChem BioAssay
An excerpt weighted towards active compounds, which were near 7.9% of everything screened.
LASV entry inh = blocks Lassa virus binding to or entry into cells; Potency, µM (titrated, usually from 37.9 µM), for inactives: top-dose activity change, negative = inhibition, usual class: inhibitors; 300,000 compounds, 1.2% hits; Lassa virus pseudotype entry inhibition, cell reporter; AID 540256; calls by dose curve; tested in HEK293 cells; also: potency is read from the fitted curve at half-maximal effect; nearly all actives have a fitted effect of over 50% in size
HCV inhibitor = blocks hepatitis C virus. Potency, µM (highest dose often 41.8 µM), for the others: at the top dose activity change, negative = inhibition, actives largely listed as inhibitors. AID 651820. Huh7.5.1 HCVcc-Cre infection, luciferase reporter, 44 h. 340,000 compounds, 3.4% hits; active = well fitted inhibition curve with a large enough effect; inconclusive = small, poorly fitted or top-dose-only effect, or another doubt; inactive = no such curve, though single readings can be large or run the other way; also: potency is read from the fitted curve at half-maximal effect
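Reporter virus HCVcc-Cre (~0.5 moi) infects cells exposed to compound; seeding density 1,000 cells/well with 4 h settling beforehand. Luminescence, 15 sec read, taken 44 h post-infection following a 15 min RT substrate incubation.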
MARV entry inh = Marburg virus entry inhibition; Marburg virus pseudotyped entry inhibition, cell reporter; Potency, µM (doses to about 37.8 µM), for inactives: at the top dose activity change, negative = inhibition, hits mostly inhibitors; 300,000 compounds, 1.8% hits; calls by dose curve; tested in HEK293 cells; also: potency is read from the fitted curve at half-maximal effect
HCMV inh = human cytomegalovirus inhibition. 410,000 compounds, 4.5% hits. activity change, negative = inhibition, % at 57.5 µM. HFF cells, HCMV-luciferase reporter, 72 h; stronger effect = lower value; in the data active = activity change below about -60%; inconclusive = no clear call, values can overlap the other calls; inactive = above about -39%
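HFF cells seeded 16 h at 37C, treated with compounds, infected with luciferase-reporter HCMV at MOI 1 PFU/cell; luciferase read at 72 h post infection, normalized to buffer-only and Salinomycin controls.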
FMDV inh = foot and mouth disease virus antiviral activity | AID 1159524 | FMDV antiviral cell-based qHTS | 410,000 compounds, 1.2% hits | Potency, µM (top dose mostly 57.9 µM), inactives show at the top dose activity change, negative = inhibition, actives largely listed as inhibitors; calls by dose curve; tested in HEK293T cells; also: read-out not given here; potency is read from the fitted curve at half-maximal effect; nearly all actives have a fitted effect of over 45% in size
Numbers without * were called inactive; ? = inconclusive; . = no result given; [ ] = another dose, or the depositor's remark. % is scaled to controls: 0 for no effect and ±100 for the full control effect.

SMILES	LASV entry inh	HCV inhibitor	MARV entry inh	HCMV inh	FMDV inh
CCOC(=O)c1ccc(NC(=O)C2CCCN(S(=O)(=O)c3ccc(F)cc3)C2)cc1 (stereo not drawn)	?	?	?	39	22µM*
CN1CCC(NC(=O)C2(C)CCN2Cc2ccc3ccccc3c2)CC1 (stereo not drawn)	.	.	.	7	-6%
COc1cccc(CNc2cc(CSc3ccc(Cl)cc3)nc(C)n2)c1	?	?	-8%	.	13µM*
CC(=O)N1CCc2c(sc3c2c(=O)n(-c2ccccc2)c(=O)n3CC(=O)c2ccc(Cl)cc2)C1	.	.	-30%[46.1 µM]	-4	-23%
CN(C)c1ccc(CNC(=O)c2cnc(N3CCN(Cc4cccc(C(F)(F)F)c4)C3=O)o2)cc1	.	.	.	-14	.
Cc1ccc(NC(=O)c2ccccc2OCC(=O)c2ccccc2)cc1	-1%	?	-14%	-7	-6%
COc1ccc(-c2ccc(-c3nc4c(c(=O)[nH]c(=O)n4Cc4ccccc4)n3C)o2)c([N+](=O)[O-])c1	-2%	?	-2%	2	-17%
CCC(C)n1c(=O)c2sccc2n2c(CCCC(=O)Nc3ccc(F)cc3)nnc12 (stereo not drawn)	-10%[46.1 µM]	.	.	-65*	-1%
COc1ccc(C(=O)c2sc(Nc3ccccc3)c(C(=O)Nc3ccc(OC)c(OC)c3)c2N)cc1	-23%	-2%	1%	-4	-9%
N#CC1CC(c2ccccc2)=NN1c1ccccc1[N+](=O)[O-] (stereo not drawn)	?	?	?	-64*	22%
Cc1ccccc1CNC(=O)Cn1nc(C)c2nn(-c3ccc(Cl)cc3)c(C)c2c1=O	-2%[46.1 µM]	.	.	-31	?
Cc1ccccc1NC(=O)c1cnc2sc(N3CCCC3)nn2c1=O	-7%[46.1 µM]	.	.	?	5%
NCCCCCc1nnc(SCc2ccccc2Cl)o1	?	-20%	?	-76*	?
COc1cccc(/C=N/n2nnnc2N)c1OCc1ccccc1Cl	2%	?	6%	3	-11%
COCCOC(=O)c1[nH]c2c(c1C)C(=O)CC(c1ccco1)C2 (stereo not drawn)	.	?	.	-67*	?
Cc1cccc(Nc2ccccc2C(=O)O)c1C	?	2%[8.37 µM]	13%	-63*	-14%
Cc1cccc(CN2C[C@H](Sc3ccccn3)C[C@H]2C(=O)Nc2ccc3sc(C)nc3c2)c1	.	.	.	.	-8%
O=C(CCCN1C(=O)c2cccc3cccc(c23)C1=O)N1CCN(c2ccccc2O)CC1	7.9µM*	-20%	?	2	-23%
COc1ccc(O)c(C(=O)c2cnn(C(=O)c3cc(C)oc3C)c2)c1	9%	14%	22%	-20	5%
O=C1c2cc(F)ccc2-n2c1nc1ccccc1c2=O	?	2.5µM*	?	-83*	?
COc1cc(/C=N/NC(=O)c2sc(N)c(C#N)c2C)ccc1O	-7%	-11%	4.5µM*	-34	-18%
Cc1cccc(-c2nnc(SCc3nc4ccccc4[nH]3)n2Cc2ccco2)c1	?	?	?	-61*	-27%
CCN(CC)c1ccc(/C=N/Nc2nn[nH]n2)cc1	.	6%	.	3	11%
CCCCn1c(O)c(C(CC)=NCc2cccnc2)c(=O)[nH]c1=O	3%	10%	-2%	-20	-17%
CC(=O)Nc1ccc(NC(=O)Cc2ccc(-c3ccccc3)cc2)cc1	.	7%	.	-29	-3%
SMILES	LASV entry inh	HCV inhibitor	MARV entry inh	HCMV inh	FMDV inh
COc1ccc(OCCSc2nc3ccccc3n2CC(=O)O)cc1	20%	-8%	?	-15	-18%
CC12C=C(/C=C/c3ccccc3)C(C)(C1)C(c1ccccc1)CC2=O (stereo not drawn)	.	.	-4%[14.2 µM]	.	.
CCC(C)NS(=O)(=O)c1ccc(S(=O)(=O)N(CCc2ccc(OC)c(OC)c2)Cc2cccs2)cc1 (stereo not drawn)	?	11µM*	3.5µM*	-64*	-26%
COc1ccc(CCNc2nc3c(-c4cccc(C)c4)nnn3c3ccccc23)cc1OC	10%[46.1 µM]	.	5%[46.1 µM]	25	1%
NC(=O)COc1ccc(/C=C2\C(=O)ON=C2c2ccccc2)cc1	23%	6%	?	3	25µM*
CC(=NCC1CCCO1)C1=C(O)CC(C)(C)CC1=O (stereo not drawn)	5%	3%	-16%	-62*	-24%
